# Screening results as filed in PubChem BioAssay.
# Mcl1-Bid inh – disrupts binding of human Mcl-1 to Bid peptide; Q07820; TR-FRET Mcl-1/Bid-Dy647 peptide binding, 1536-well; inhibition, % at 21.7 µM; 220,000 tested, 0.97% active;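 active = compounds that cut the binding signal by more than half at the single screening dose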;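 also: His-tagged Mcl-1 with europium anti-His antibody binding Bid BH3 peptide; 0% = Mcl-1 plus peptide wells and 100% = peptide-only wells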
# Bim-Mcl-1 – human Bim-Mcl-1 interaction inhibition | Q07820 | Bead-based flow cytometry, Bim peptide-Mcl-1 binding | inhibition, % at 10 µM | 190,000 tested, 0.1% active | AID 1009; in the data active = inhibition above about 40%;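 also: 0% = no compound tracer wells and 100% = peptide blocker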
# Mcl1-Noxa inh – disrupts binding of human Mcl-1 to Noxa peptide; 220,000 tested, 1.5% active; Q07820; TR-FRET Mcl-1/Noxa peptide binding, 2 h; inhibition, % at 21.7 µM;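 active = compounds that cut the protein-peptide binding signal by more than 50% relative to plate controls in a single-dose test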;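 also: His-tagged Mcl-1 with rhodamine Noxa BH3 peptide and terbium anti-His antibody; 0% = Mcl-1 plus Noxa peptide wells and 100% = peptide-only wells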
# NOD2 RIPK2 PPI – NOD2-RIPK2 protein interaction inhibition; 360,000 tested, 0.38% active; O43353; inhibition, % at 4.98 µM; CHO BLA complementation NOD2-RIPK2, CCF4 ratio; in the data active = inhibition above about 21%;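 also: 0% = vehicle only and 100% = reference blocker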
# TLR4-MyD88 BLA – inhibitors of human TLR4-MyD88 binding. O00206+Q99836. HeLa CL3-4 TLR4/MyD88 BLA complementation, FRET ratio. inhibition, % at 8.4 µM. 200,000 tested, 0.18% active. AID 861; in the data active = inhibition above about 25%;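 also: 0% = vehicle and 100% = reference inhibitor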
# Target sequence (O00206 whole entry, looked up): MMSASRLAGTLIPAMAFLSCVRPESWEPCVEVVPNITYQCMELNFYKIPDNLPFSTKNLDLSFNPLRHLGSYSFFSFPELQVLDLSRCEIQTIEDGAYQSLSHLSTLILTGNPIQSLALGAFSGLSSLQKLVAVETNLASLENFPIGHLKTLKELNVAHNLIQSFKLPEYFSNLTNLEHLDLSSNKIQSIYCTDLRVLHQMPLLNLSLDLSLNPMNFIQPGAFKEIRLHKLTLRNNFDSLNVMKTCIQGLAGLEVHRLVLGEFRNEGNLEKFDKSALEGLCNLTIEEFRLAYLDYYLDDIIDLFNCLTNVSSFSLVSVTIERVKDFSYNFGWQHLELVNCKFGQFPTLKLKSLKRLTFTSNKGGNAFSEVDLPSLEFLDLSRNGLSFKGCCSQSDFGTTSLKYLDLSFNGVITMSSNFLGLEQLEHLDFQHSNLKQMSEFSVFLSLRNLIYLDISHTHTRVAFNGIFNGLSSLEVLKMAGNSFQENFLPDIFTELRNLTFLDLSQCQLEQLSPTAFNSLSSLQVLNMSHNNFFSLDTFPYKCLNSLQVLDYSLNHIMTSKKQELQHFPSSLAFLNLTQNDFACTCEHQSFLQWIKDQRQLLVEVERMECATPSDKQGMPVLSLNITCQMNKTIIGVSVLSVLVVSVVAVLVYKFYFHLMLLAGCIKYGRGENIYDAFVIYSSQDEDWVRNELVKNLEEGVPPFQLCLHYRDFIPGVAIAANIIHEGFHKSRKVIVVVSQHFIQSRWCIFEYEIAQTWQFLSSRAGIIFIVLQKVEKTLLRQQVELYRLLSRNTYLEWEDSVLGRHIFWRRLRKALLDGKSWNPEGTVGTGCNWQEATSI
# Target sequence (Q99836 whole entry, looked up): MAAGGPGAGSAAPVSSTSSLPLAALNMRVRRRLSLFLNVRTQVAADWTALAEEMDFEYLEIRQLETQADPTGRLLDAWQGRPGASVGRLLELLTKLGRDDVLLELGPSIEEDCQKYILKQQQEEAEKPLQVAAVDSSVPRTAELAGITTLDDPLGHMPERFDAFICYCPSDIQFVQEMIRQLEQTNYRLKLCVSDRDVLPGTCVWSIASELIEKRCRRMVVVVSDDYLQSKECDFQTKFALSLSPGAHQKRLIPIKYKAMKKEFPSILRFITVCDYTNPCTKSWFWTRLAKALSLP
# TLR9-MyD88 block – TLR9-MyD88 interaction inhibition | inhibition, % at 4.98 µM | CHO BLA complementation TLR9-MyD88, CCF4 FRET ratio | Q9NR96+Q99836 | 340,000 tested, 0.21% active | AID 504734;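 active = inhibition above the mean over all tested compounds plus 3 SD, cut at about 21% in these data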;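 also: 0% = DMSO only wells and 100% = clavulanate BLA inhibitor control wells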
# TLR9-MyD88 cf – confirmation of human TLR9-MyD88 binding inhibitors. 680 tested, 51% active. shares compounds with TLR9-MyD88 block. inhibition, % at 4.98 µM. CHO TLR9/MyD88 BLA complementation, CCF4 FRET ratio;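 active = mean inhibition across three repeats above about 21% taken from the earlier screen, limit read from the data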;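 also: blue over green emission ratio reports constitutive TLR9 MyD88 association via BLA complementation; 0% = DMSO vehicle wells and 100% = clavulanate BLA inhibitor wells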
# BLA counter – non-selective beta-lactamase inhibitors in TLR9-MyD88 counter-screen; shares compounds with TLR9-MyD88 block; CHO-BLA cells, CCF4 FRET ratio, BLA reporter; inhibition, % at 4.98 µM; 680 tested, 7% active; AID 540251;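 active = mean inhibition above a 50% cutoff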;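 also: counterscreen of TLR9-MyD88 hits on CMV-driven BLA in CHO-K1 cells; 0% = DMSO alone and 100% = clavulanate blocking BLA; higher means less blue over green ratio so more BLA blockade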
# TLR9 CHO cytotox – CHO cell toxicity counter-screen for TLR9-MyD88 inhibitors | AID 588336 | TLR9-MyD88 CHO cells cytotoxicity, luminescence | 680 tested, 39% active | inhibition, % at 4.98 µM | shares compounds with TLR9-MyD88 block; in the data active = inhibition above about 11%
# * marks the source's active call; other numbers are inactive results; nt = not tested or not shown. Sampled rows, rich in hits. Any-hit rate of the full collection: about 1.8%.
SMILES,Mcl1-Bid inh,Bim-Mcl-1,Mcl1-Noxa inh,NOD2 RIPK2 PPI,TLR4-MyD88 BLA,TLR9-MyD88 block,TLR9-MyD88 cf,BLA counter,TLR9 CHO cytotox
CC(C)n1cc(CN2CCCC(C(=O)Nc3cccc(-c4cc5ccccc5[nH]4)c3)C2)cn1 (stereo not drawn),nt,nt,nt,4.7,nt,23.4*,5.5,-0.6,7.2
CCn1ccnc1CN(C)Cc1cn(-c2cc(C)ccc2C)nc1-c1ccccc1,-37.8,1.0,11.0,0.2,-10.8,-4.1,nt,nt,nt
Cn1c(CNC(=O)CCNC(=O)c2ccccc2)cc(=O)n(C)c1=O,nt,nt,nt,3.1,nt,26.0*,1.5,1.6,0.3
O=C1c2ccccc2NC(c2ccc(-c3cccc([N+](=O)[O-])c3)o2)N1O (stereo not drawn),-54.5,-2.0,-70.2,2.6,1.9,21.5*,7.9,7.4,43.1*
CCOc1cc(N2CCOCC2)c(OCC)cc1NC(=O)c1ccc(OC)c(S(=O)(=O)N2CCOCC2)c1,nt,nt,nt,0.8,nt,-2.2,nt,nt,nt
N#CC(C(=O)Nc1cccc(Cl)c1)=C1Nc2ccccc2N1,-20.1,0.0,26.5,13.3,-17.4,8.4,nt,nt,nt
COc1ccccc1C1C=C(c2ccc(Cl)cc2)Nc2nc(N3C(=O)CCC3=O)nn21 (stereo not drawn),-23.5,-5.0,8.5,53.0*,7.5,46.7*,13.9,19.1,-2.1
CCOC(=O)C1(CC)Oc2ccccc2C(c2ccc(OC)cc2)=C1C(=O)OC (stereo not drawn),nt,nt,nt,-4.1,nt,-11.6,nt,nt,nt
Cc1ccc(NC(=O)C(OC(=O)c2ccc(F)cc2)c2ccccc2)cc1Cl (stereo not drawn),3.1,-4.0,5.6,-11.5,-1.7,-0.4,nt,nt,nt
C[C@H]1CN([C@@H](C)CO)C(=O)c2cc(Br)cnc2O[C@@H]1CN(C)S(C)(=O)=O,nt,nt,nt,-2.5,nt,7.0,nt,nt,nt
COc1ccc(C(=O)/C(=C\c2ccco2)N2C=CC=CC2=C(C#N)C#N)cc1,-20.5,-6.0,-0.7,85.1*,5.8,27.8*,19.1,9.2,96.3*
CCNCCC(=O)N1c2ccccc2Sc2ccc(C(F)(F)F)cc21,nt,nt,nt,5.3,nt,-13.2,nt,nt,nt
O=[N+]([O-])c1ccc2c(c1)C=C1CCCCC1(N1CCCCC1)O2 (stereo not drawn),-1.1,-5.0,1.5,-13.6,6.5,24.4*,-8.3,-4.9,-1.3
O=C1/C(=C\c2cc([N+](=O)[O-])ccc2O)SC(=S)N1Cc1ccc(Cl)cc1,nt,nt,nt,13.1,nt,23.5*,14.7,17.8,2.7
Cc1ccccc1CNC(=O)c1csc([C@@H]2O[C@H](CO)[C@@H](O)[C@H]2O)n1,nt,nt,nt,-5.8,nt,nt,nt,nt,nt
Cc1ccc(S(=O)(=O)C=CS(=O)(=O)c2ccc(C)cc2)cc1,nt,nt,nt,7.3,nt,29.0*,37.2*,24.1,97.3*
CCCCc1cc(=O)oc2cc(C)cc(OCC(=O)NCc3ccncc3)c12,nt,nt,nt,-0.6,nt,-6.1,nt,nt,nt
CCOC(=O)C1C(=O)NC(C(=O)OCC)(C(=O)OCC)C1C(C)CC (stereo not drawn),nt,nt,nt,-13.8,nt,-5.8,nt,nt,nt
COc1ccc(NC(=O)c2sc3nc(-c4cccnc4)ccc3c2N)cc1,52.3*,nt,42.6,12.3,nt,34.1*,7.8,5.3,7.8
CC(NCCCOc1cccc2ccccc12)c1ccccc1 (stereo not drawn),nt,nt,nt,-5.7,nt,0.4,nt,nt,nt
O=C(O)/C=C/c1ccc(S(=O)(=O)NCc2cccnc2)cc1,-43.5,nt,1.0,-17.6,nt,-1.0,nt,nt,nt
CCn1nc(NC(=O)c2cccnc2)c2cc3cccc(C)c3nc21,-12.5,1.0,20.5,-20.4,-16.0,23.4*,-5.8,-0.5,0.5
COC(=O)c1cc(C#N)c(N2CCOCC2)nc1C,-14.9,4.0,0.2,-7.1,-4.8,22.4*,-4.2,-4.1,0.4
Nc1nc(Cl)cc(N2CCCC2)n1,-26.2,3.0,2.9,-0.7,-8.1,-7.6,nt,nt,nt
Cc1cc(NC(=O)c2c([N+](=O)[O-])cnn2C)no1,-34.4,1.0,2.3,-9.0,-13.2,34.2*,3.0,-6.2,0.1
SMILES,Mcl1-Bid inh,Bim-Mcl-1,Mcl1-Noxa inh,NOD2 RIPK2 PPI,TLR4-MyD88 BLA,TLR9-MyD88 block,TLR9-MyD88 cf,BLA counter,TLR9 CHO cytotox
C/C=C\C=C/C(=O)Nc1cccc(C2=NOC3(C2)C[C@@H](C(N)=O)N(C(=O)/C=C/CC)C3)c1 (stereo partly drawn),-11.7,nt,33.9,-7.2,nt,-4.4,nt,nt,nt
c1ccc(-c2cnn3c(-c4ccccc4)c(-c4ccccc4)nc3n2)cc1,18.1,nt,-41.9,9.3,13.1,23.1*,59.5*,58.2*,-2.5
CCOC(=O)COc1ccc(/C=C/[N+](=O)[O-])c(OCC(=O)OCC)c1,26.2,-1.0,18.1,1.0,11.0,21.6*,12.6,-1.6,27.9*
CCOC(=O)COc1ccc2ccccc2c1/C=C/[N+](=O)[O-],15.2,-6.0,19.1,-1.0,0.5,23.5*,34.4*,-2.5,89.8*
CC[C@]12c3[nH]c4cc(-c5ccco5)ccc4c3CCN1C(=O)[C@@H](CC(=O)NCCc1ccccn1)C[C@@H]2C(=O)N1CCN(C(=O)C2CC2)CC1,nt,nt,nt,-8.0,nt,7.5,-2.9,-2.8,0.9
CN(C)c1ccc(/C=C(\Cl)c2nc3ccccc3s2)cc1,-13.1,-2.0,3.6,16.9,18.3,25.3*,16.0,22.6,9.7
Cc1ccsc1C1C=C(c2cccc(Br)c2)Nc2ncnn21 (stereo not drawn),-51.8,0.0,-15.0,20.3,-0.3,28.4*,4.9,2.4,6.7
CCOC(=O)Cc1csc(/N=C/c2c(O)n(-c3ccccc3C(F)(F)F)c(=O)c3ccccc23)n1,0.2,-3.0,-4.3,8.7,17.8,22.2*,8.1,8.7,10.1
COCCn1c(N)c(C(=O)NCC2CCCO2)c2nc3ccccc3nc21 (stereo not drawn),-50.9,0.0,10.8,-0.7,-9.7,8.2,nt,nt,nt
COc1ccc(C(=O)c2sc3nc(-c4ccc(OC)cc4)ccc3c2N)cc1,23.4,0.0,77.0*,4.0,-1.7,20.8*,44.9*,44.9,-0.5
CN(C(=O)c1coc(=O)c2ccccc12)c1ccc(Br)cc1,-28.9,-1.0,-4.6,-3.8,5.5,6.6,nt,nt,nt
CCCCN(C(=O)CSc1nnc(-c2ccccc2)n1C)c1c(N)n(Cc2ccccc2)c(=O)[nH]c1=O,-1.1,0.0,31.3,1.8,0.0,20.9*,-1.0,-0.6,1.0
CCOc1ccc(S(=O)(=O)Nc2ccccc2C(=O)N2CCOCC2)cc1,nt,nt,nt,-5.2,nt,-5.5,nt,nt,nt
Cc1ccc(Nc2nc(N)c([N+](=O)[O-])c(N3CCOCC3)n2)cc1C,-33.9,-24.0,-29.1,-0.8,2.1,-0.2,nt,nt,nt
COC(=O)C1=C(O)/C(=C\c2ccc(CNC(=O)C(=O)Nc3ccc(C)cc3)o2)N=C1C,17.6,1.0,45.6,-9.5,-8.1,-6.4,nt,nt,nt
CCOc1cc(CNc2ccc3[nH]c(=O)[nH]c3c2)ccc1OCC(=O)NC(C)(C)C,-11.3,3.0,43.5,-11.3,10.1,0.6,nt,nt,nt
CN(C)S(=O)(=O)c1cccc(NC(=O)c2cc([N+](=O)[O-])ccc2N2CCCCC2)c1,nt,nt,nt,7.9,nt,21.6*,1.4,2.1,4.4
